Screening results: PubChem, several laboratories
Most compounds without a hit are left out; they make up all but 3.3% or so of the library.
esBAF inh: blocks esBAF chromatin remodeling in mouse ES cells; actives 2% (n = 350,000); reporter increase, % at 12.5 µM; Bmi1-luciferase knock-in reporter, 24 h; 100% = twice the neutral-well signal; in the data active = activation above about 40%; inconclusive = no clear call, values can overlap the other calls;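 note: 0% = median of the plate's neutral control wells and 100% = double that signal; a rise in the Bmi1 reporter signal indicates esBAF inhibition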
Jurkat NFkB inh: lowers PMA/ionomycin-induced NF-kB signal in Jurkat cells | PMA/ionomycin-induced NF-kB luciferase reporter, luminescence | AID 435003 | inhibition, % at 4 µM | actives 0.53% (n = 330,000); in the data active = inhibition above about 50%
Gli-Sufu antag: Gli-Sufu pathway antagonism; inhibition, % at 5 µM; actives 0.74% (n = 340,000); Sufu-KO-LIGHT fibroblasts, Gli luciferase reporter luminescence; AID 588413;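 active = inhibition above about 55%, limit read from the data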;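 note: 0% = DMSO-treated cells and 100% = wells with medium but no cells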
697 NFkB inh: lowers PMA/ionomycin-induced NF-kB signal in 697 B cells; inhibition, % at 4 µM; actives 0.33% (n = 330,000); 697 B-cell NF-kB luciferase reporter, 16 h; in the data active = inhibition above about 35%
SMARCA2 activ: SMARCA2 function activation, primary screen; MG213 cells, MMTV-luciferase reporter, dexamethasone, overnight; activation, % at 9.1 µM; actives 1% (n = 370,000); in the data active = activation above about 7.8%;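 note: 0% = vehicle wells and 100% = reference activator wells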
SMARCA2 conf: SMARCA2 activation, confirmation screen. shares compounds with SMARCA2 activ. MG213 cells, MMTV-luciferase with dexamethasone, luminescence, overnight; MG213 cells expressing E1A, Rb sequestered; DMSO wells 0%, reference activator 100%. activation, % at 9.1 µM. actives 30% (n = 3,500);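 active = activation above its plate's cutoff, the mean activation of tested wells plus 3 SD, cut at about 7.9% in these data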
VP16 Luc act: activates GAL4-VP16 luciferase, flagging SMARCA2 activator hits; actives 41% (n = 3,500); activation, % at 9.1 µM; shares compounds with SMARCA2 activ; HEK293 GAL4-VP16 pG5luc reporter, luciferase luminescence; scaled: DMSO wells 0%, SAHA wells 100%;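 active = activation above the solvent-only control well mean plus 3 SD, averaged across control plates, cut at about 5.2% in these data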
The depositor's hits bear a star; ? = inconclusive; nt = not tested or not shown.

SMILES | esBAF inh | Jurkat NFkB inh | Gli-Sufu antag | 697 NFkB inh | SMARCA2 activ | SMARCA2 conf | VP16 Luc act
CCCNC(=O)[C@H]1[C@H](CO)[C@H]2Cn3c(ccc(-c4ccncc4)c3=O)[C@@H]1N2C(=O)CC1CC1 | -4.8 | nt | nt | nt | nt | nt | nt
Cc1cccc2c1ncc1c(=O)n(-c3ccccc3)[nH]c12 | ? | -69.6 | -61.9 | -42.5 | 11.7* | 7.6 | 11.2*
CC(C)[C@H]1COc2c3ccccc3nn21 | nt | nt | nt | nt | -2.6 | nt | nt
O=C(Nc1ccc(F)cc1)c1ccc2[nH]c(=O)c(=O)[nH]c2c1 | -5.2 | 12.0 | 12.3 | -12.2 | 8.5* | 0.3 | 0.5
O=C(NCc1ccc2c(c1)CCO2)Nc1ccccc1 | nt | -54.1 | -37.9 | -60.6 | 8.7* | 7.3 | 5.2*
O=C(/C=C/Sc1ccccc1)c1ccc(Cl)cc1 | nt | 12.7 | -23.8 | -104.5 | 8.1* | 5.0 | 6.4*
COc1cccc(CNc2nc3cc(-c4ccc(F)cc4)sc3c(=O)n2C)c1OC | 7.7 | nt | nt | nt | -7.2 | nt | nt
CCCS(=O)(=O)NC(=O)C1(C)CCN(C(=O)c2nc(C)oc2C)C1 (configuration not stated) | 3.2 | nt | nt | nt | 8.0* | 0.1 | 1.0
CN1[C@H](C(=O)NC2Cc3ccccc3C2)[C@@H](CO)[C@@H]2Cn3c(ccc(-c4ccccc4)c3=O)[C@@H]21 | 8.7 | nt | nt | nt | nt | nt | nt
Cc1noc(C)c1NC(=O)N(C)C[C@H]1Oc2ccc(NC(=O)Nc3cccc4ccccc34)cc2C(=O)N([C@H](C)CO)C[C@H]1C | -0.7 | nt | nt | nt | nt | nt | nt
Cc1cccc(OCCCC(=O)Nc2nc3ccccc3[nH]2)c1 | nt | -1.9 | -9.7 | -13.0 | 18.1* | 13.6* | 2.2
COc1cccc(NC=C2C(=O)OC3(CCCCC3)OC2=O)c1 | -4.7 | 2.3 | 0.2 | -7.5 | -0.8 | nt | nt
O=C(C[C@@H]1CC[C@@H](NC(=O)C2CC2)[C@H](CO)O1)NCc1ccccc1Cl | -1.5 | nt | nt | nt | nt | nt | nt
Cc1cc(-c2ccco2)c(C#N)c2nc3ccccc3n12 | nt | -5.7 | -9.8 | -21.5 | 12.3* | 41.3* | 6.5*
COc1ccc(NC(=O)CSc2c3c(nc4cc(Cl)ccc24)CCCC3)cc1OC | nt | 2.9 | -12.2 | -15.4 | 9.4* | 2.9 | 1.0
c1ccn2c(c1)nc1c2nc2ccccn21 | ? | -31.9 | -0.9 | -51.6 | 12.5* | 5.3 | 4.3
C[C@H](CO)N1C[C@H](C)[C@H](CN(C)Cc2ccccc2)Oc2c(NC(=O)C3CCOCC3)cccc2C1=O | 2.0 | nt | nt | nt | nt | nt | nt
COc1ccc(NC(=O)CSCC(=O)NCc2ccco2)cc1 | 1.9 | 9.3 | -3.1 | 14.4 | -0.2 | nt | nt
COc1cc(/C=N/NC(=O)c2cccnc2)cc2c1OCO2 | -5.5 | 16.7 | 3.5 | -16.0 | 0.2 | nt | nt
CC(C)c1cc(C(=O)NCc2ccco2)no1 | 28.7 | -18.1 | -19.3 | -38.5 | 9.0* | 7.7 | 7.3*
CCCN1C(=O)C(=O)N(CC(=O)c2cc(C)n(C3CC3)c2C)C1=O | 29.2 | -71.7 | -41.1 | -62.0 | 12.0* | 10.7* | 8.7*
O=C1c2cccc3c(N4CCCCC4)ccc(c23)C(=O)N1CCO | 72.1* | -63.5 | -34.1 | -108.0 | 8.5* | 7.8* | 8.6*
Cc1[nH]c(C)c(S(=O)(=O)Nc2ccc(F)cc2Cl)c1C(=O)N1CCCC1 | -4.5 | 1.7 | -4.4 | 2.4 | 9.0* | -5.2 | -0.7
Cc1nnc(NC(=O)c2oc3ccccc3c2C)s1 | nt | -32.3 | -70.9 | -105.6 | 3.2 | nt | nt
Cc1nc(NC(=O)Nc2ccc(Cl)cc2)sc1C | 58.3* | -56.4 | -46.2 | -45.2 | 8.6* | 3.4 | 10.3*
SMILES | esBAF inh | Jurkat NFkB inh | Gli-Sufu antag | 697 NFkB inh | SMARCA2 activ | SMARCA2 conf | VP16 Luc act
O=C(C[C@H]1CC[C@H]2[C@@H](COC[C@H](O)CN2Cc2ccc(Oc3ccccc3)cc2)O1)Nc1nccs1 | 14.6 | nt | nt | nt | nt | nt | nt
COc1cccc(C2C(C(=O)OC(C)C)=C(C)Nc3ncnn32)c1 (configuration not stated) | -6.1 | 11.1 | 6.7 | -0.8 | 8.2* | 1.4 | 0.6
C[C@@H]1CCCCO[C@@H](CN(C)S(=O)(=O)c2ccc(Cl)cc2)[C@H](C)CN([C@@H](C)CO)C(=O)c2cc(NS(=O)(=O)c3cn(C)cn3)ccc2O1 | 3.6 | nt | nt | nt | nt | nt | nt
CCN(C)c1ccc(/C=N\n2nnnc2N)cc1 | nt | 19.2 | -19.5 | -107.4 | 12.3* | 7.6 | 14.9*
O=C(CSc1cn(CC(=O)N2CCOCC2)c2ccccc12)N1CCOCC1 | 2.7 | 3.6 | -2.0 | -5.3 | -0.8 | nt | nt
O=C(Nc1ccccc1N1CCOCC1)c1cc2ccccc2o1 | 16.7 | -15.3 | 24.8 | -22.4 | 0.6 | nt | nt
C=CCN(C(=O)CN1CCCCC1)c1nc(-c2ccccc2)cs1 | 29.6 | -15.1 | 20.4 | -27.4 | 2.4 | nt | nt
CO[C@H]1CN(C)C(=O)c2ccc(NC(=O)C3CCCCC3)cc2OC[C@@H](C)NC[C@H]1C | -0.8 | nt | nt | nt | nt | nt | nt
CC(C)Cc1cc(C(=O)NCc2cccs2)no1 | 65.2* | -75.5 | -74.2 | -61.3 | 12.8* | 6.5 | 14.4*
CC(O)(c1ccccc1)c1nc(-c2ccc(Cl)cc2)cs1 (configuration not stated) | 5.3 | nt | nt | nt | -0.5 | nt | nt
CCC(C)(C(=O)NC1CCCCC1)N(Cc1ccco1)C(=O)CC1NC(=O)NC1=O (configuration not stated) | 0.9 | 1.5 | 5.5 | -4.1 | 8.4* | -2.7 | 0.4
CCN(CC)CCNC(=O)c1cc2c(=O)n(C)c3ccccc3c2s1 | 13.0 | -111.7 | 16.1 | -5.4 | 14.0* | 13.5* | 2.1
COc1cccc(CNS(=O)(=O)c2c(C)[nH]c(C)c2C(=O)N2CCCCC2)c1 | 1.2 | -3.1 | -1.1 | 0.0 | 13.4* | -2.4 | 0.2
CN(C)/C=C(\C#N)S(=O)(=O)c1ccc(Cl)cc1 | nt | 5.4 | 2.1 | 8.4 | -3.4 | nt | nt
CN1c2ccsc2/C(=N/Nc2ccc(F)cc2)CS1(=O)=O | 63.6* | -43.3 | -37.7 | -49.9 | 9.4* | 8.1* | 6.5*
C[C@H](CO)N1C[C@H](C)[C@H](CN(C)S(=O)(=O)c2ccc(Cl)cc2)Oc2ccc(NS(=O)(=O)c3ccc(F)cc3)cc2C1=O | -1.5 | nt | nt | nt | nt | nt | nt
C=CCn1c(=N)n(CC(=O)c2cccc([N+](=O)[O-])c2)c2ccccc21 | nt | -24.2 | 8.4 | -19.7 | -3.3 | nt | nt
COc1ccc(-c2cc(=O)c3cc(OC)ccc3o2)cc1 | -55.3 | -57.9 | -99.5 | -152.3 | 9.8* | 5.6 | 7.0*
Cn1c(CSc2nc3ccccc3s2)n[nH]c1=S | -20.2 | -1.7 | -3.7 | -2.4 | -3.1 | nt | nt
Cc1noc(C)c1NC(=O)N(C)C[C@H]1OCCCC[C@H](C)Oc2ccc(NC(=O)c3ccccc3)cc2C(=O)N([C@H](C)CO)C[C@@H]1C | 6.4 | nt | nt | nt | nt | nt | nt
C[C@H](CO)N1C[C@H](C)[C@@H](CN(C)C(=O)Nc2cccc3ccccc23)Oc2ccc(NC(=O)c3ccncc3)cc2C1=O | -1.6 | nt | nt | nt | nt | nt | nt
